Data: PubChem BioAssay
Activity calls are given as the source filed them. Unless noted, the rule behind the calls is not given here.

What was measured:
[1] = blood-stage malaria parasite viability loss – strain 3D7, DAPI fluorescence, 100 nL, primary screen (AID 1184);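 note: parasites grown inside human red blood cells in medium with human serum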; details: P. falciparum 3D7 growth, 3 d, higher = more signal
[2] = molecular target: Homeobox protein Hox-A13 (Mus musculus) (UniProt Q62424); experiment: disruptors of Hoxa13 oligonucleotide interaction – biochemical, fluorescence polarization, labeled oligonucleotide, primary screen (AID 1185); details: Hoxa13:DNA binding, 15 min, higher = more signal, called active from +8 up or from −8 down
[3] = blockers of DNA damage checkpoint Chk1 activation – imaging, HeLa, hydroxyurea, phospho-Chk1 antibody, percent positive cells, primary screen (AID 1186); details: hydroxyurea-induced phospho-Chk1 immunofluorescence imaging, higher = more signal
[4] = blockers of DNA damage checkpoint Chk1 activation – imaging, HeLa, hydroxyurea, phospho-Chk1 nuclear intensity, primary screen (AID 1187); details: hydroxyurea-induced phospho-Chk1 immunofluorescence imaging, higher = more signal; note: test concentration not given here

Sequence of Homeobox protein Hox-A13 (Mus musculus) (Q62424 whole entry, looked up): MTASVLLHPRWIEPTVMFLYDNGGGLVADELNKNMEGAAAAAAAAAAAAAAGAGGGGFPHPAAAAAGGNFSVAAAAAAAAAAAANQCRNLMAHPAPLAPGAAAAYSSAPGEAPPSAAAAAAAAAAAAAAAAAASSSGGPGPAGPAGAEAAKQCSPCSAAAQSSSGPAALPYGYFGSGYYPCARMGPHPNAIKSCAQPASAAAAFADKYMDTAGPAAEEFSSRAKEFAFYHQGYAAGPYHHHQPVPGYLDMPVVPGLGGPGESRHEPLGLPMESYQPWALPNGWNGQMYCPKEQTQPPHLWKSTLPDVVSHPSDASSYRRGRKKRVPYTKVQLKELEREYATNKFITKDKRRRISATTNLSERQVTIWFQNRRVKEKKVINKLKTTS

Compound | z-score [1] | z-score [2] | z-score [3] | z-score [4]
COC(=O)C(CC#Cc1ccc2c(c1)[C@]1(C(=O)N2)[C@H](C(N)=O)[C@H]2C(=O)O[C@H](c3ccccc3)[C@H](c3ccccc3)N2[C@@H]1c1ccc(O)cc1)C(=O)OC | -0.91 | -3.34 (inactive) | 0.16 (inactive) | 0.819 (inactive)
CC(C)C(CO)N1C(=O)[C@@H]2C3C(=O)OCCC/C=C\[C@H]3OC23C=CCN(C(C)C)C(=O)[C@@H]13 (stereo partly drawn) | 0.0709 | -4.01 (inactive) | -1.29 (inactive) | -1.14 (inactive)
COC(=O)C1=CC(c2ccc(CO)cc2)=CC(C2CC2)N(C)C=C1C(=O)OC (stereo not drawn) | -0.591 | -8.22 (active) | -0.516 (inactive) | -0.732 (inactive)
O=C1O[C@@H](c2ccccc2)[C@@H](c2ccccc2)N2[C@@H](c3ccc(OCCO)cc3)[C@]3(C(=O)Nc4ccc(C#CC5(O)CCCCCC5)cc43)[C@@H](C(=O)NC[C@H](O)c3ccccc3)[C@H]12 | -2.21 | -1.22 (inactive) | 0.0477 (inactive) | 0.343 (inactive)
C=CC[C@@H](OC(=O)Nc1ccc(SC)cc1)c1ccc(OCCO)cc1 | 0.246 | -5.9 (inactive) | -0.0622 (inactive) | 0.593 (inactive)
CCOC(=O)C[C@H]1[C@H](OC(=O)c2ccc(C(=O)c3ccccc3)cc2)[C@@H](NC(=O)Cc2ccc(OC)cc2)c2cc(OCCCO)ccc2N1C(=O)Cc1ccc(OC)cc1 | -0.283 | -2.01 (inactive) | 0.0944 (inactive) | 0.0944 (inactive)
C=CCC(OC(C)=O)[C@@H]1[C@@H](N(Cc2ccc(-c3ccccc3)cc2)C(=O)c2ccc(-c3ccccc3)cc2)c2cc(OCCCO)ccc2N1C(=O)c1ccc(-c2ccccc2)cc1 (stereo partly drawn) | -0.883 | -0.513 (inactive) | -0.293 (inactive) | 0.122 (inactive)
C=CCN1C(=O)[C@@]2(O[C@@H](CCn3cc(CCO)nn3)[C@H]([Si](C)(C)c3ccc(OC)cc3)[C@H]2C)c2cc(N3C(=O)c4cccc5cccc3c45)ccc21 | -2.85 | -5.26 (inactive) | -1.11 (inactive) | -0.144 (inactive)
NCCCCCNC(=O)[C@H]1C[C@H]2C(=O)NCC(=O)N2[C@H]1c1ccc(O)cc1 | -0.223 | -0.587 (inactive) | 0.637 (inactive) | 0.791 (inactive)
CC(C)CNC(=O)[C@@H]1c2ccccc2C(=O)N(Cc2ccc(OC(F)(F)F)cc2)[C@H]1c1ccc(CO)cc1 | -0.192 | -2.67 (inactive) | -0.919 (inactive) | -1.36 (inactive)
CCCCC(=C=CC[C@@H](O)c1ccc(OCCO)cc1)C[C@@H](O)c1cc(Cl)cc(Cl)c1O | -2.87 | -3.4 (inactive) | -0.806 (inactive) | -0.578 (inactive)
CC(C)(C)OC(=O)CC[C@@]1(C(=O)N2CCOCC2)N=C(c2ccc(OCCCO)cc2)O[C@@H]1c1ccccc1 | -1.19 | -4.03 (inactive) | -0.31 (inactive) | -0.323 (inactive)
COC(=O)c1c(CC[C@@H](CO)NC(=O)Nc2ccc(OC)cc2)oc(C(=O)Cc2ccccc2)c1C(=O)OC | -0.83 | -4.5 (inactive) | 0.0211 (inactive) | 0.406 (inactive)
O=C(N1CCCCC1)[C@@]1(Cc2ccccc2)N=C(c2ccc(OCCCO)cc2)O[C@H]1c1ccccc1 | -2.18 | -3.68 (inactive) | -1.29 (inactive) | -1.55 (inactive)
CO[C@H]1O[C@H](CO)[C@@H](OC(=O)Nc2ccccc2)[C@H](OC(=O)Nc2ccccc2-c2ccccc2)[C@@H]1OC(=O)Nc1ccccc1-c1ccccc1 | -2.3 | -1.96 (inactive) | -0.515 (inactive) | -0.367 (inactive)
COCCOC(=O)N1C(=O)[C@@]2(c3ccccc31)[C@H](C(=O)Nc1nc3ccccc3s1)[C@H]1C(=O)O[C@H](c3ccccc3)[C@H](c3ccccc3)N1[C@@H]2c1ccc(O)cc1 | 0.112 | 0.895 (inactive) | -0.2 (inactive) | 0.3 (inactive)
CCOC(=O)C[C@H]1[C@H](OC(=O)c2ccc(-c3ccccc3)cc2)[C@@H](NC(=O)C2CCCCC2)c2cc(OCCCO)ccc2N1C(=O)c1ccc2ccccc2n1 | -0.915 | -0.844 (inactive) | -0.807 (inactive) | -0.479 (inactive)
CCCCCN1CC=CC23O[C@@H]4/C=C\CCC(C)OC(=O)C4[C@H]2C(=O)N(CCCO)[C@@H]3C1=O (stereo partly drawn) | -0.186 | -3.86 (inactive) | -0.183 (inactive) | 0.0885 (inactive)
C=C(COC)/C(=C/C[C@H](OC(C)=O)c1ccc(CO)o1)c1cnc2ccccc2c1 | -0.649 | -4.41 (inactive) | -0.595 (inactive) | -0.669 (inactive)
CN1C=C(C(=O)OCCS(C)(=O)=O)C(C(=O)OCCS(C)(=O)=O)=CC(CCCO)=CC1c1cccs1 (stereo not drawn) | -0.654 | -5.5 (inactive) | -0.084 (inactive) | -0.389 (inactive)
CCCCC(=C=CC[C@H](O)c1cccc(OCCO)c1)CCO | -1.01 | -2.75 (inactive) | -0.0801 (inactive) | -0.401 (inactive)

Compound | z-score [1] | z-score [2] | z-score [3] | z-score [4]
CC(C)C[C@@H]1NC(=O)[C@@H]2C[C@H](C(=O)NCCCCCNC(=O)CS)[C@H](c3cccc(OCCO)c3)N2C1=O | -0.37 | -2.89 (inactive) | 0.611 (inactive) | 0.419 (inactive)
CC(C)N1C(=O)c2ccccc2[C@@H](C(=O)NCc2ccccc2)[C@@H]1c1ccc(CO)cc1 | -0.3 | -0.468 (inactive) | -0.67 (inactive) | -0.869 (inactive)
C/C=C/[C@@H](CCn1cc(CCO[Si](C(C)C)(C(C)C)C(C)C)nn1)[Si](C)(C)c1ccc(OC)cc1 | -0.84 | -5.56 (inactive) | -0.233 (inactive) | 0.122 (inactive)
COCCCNC(=O)[C@@]1(C)c2ccccc2C(=O)N(Cc2cc(F)cc(C(F)(F)F)c2)[C@H]1c1ccc(CO)cc1 | -0.753 | -2.01 (inactive) | -0.1 (inactive) | 0.802 (inactive)
C=C(C1=CCN(S(=O)(=O)c2ccc(C)cc2)C1)[C@@H](OC(C)=O)[C@@H]1CCCN1S(=O)(=O)c1ccccc1[N+](=O)[O-] | -2.68 | -3.62 (inactive) | -0.353 (inactive) | 0.0039 (inactive)
COCCCNC(=O)[C@@]1(Cc2ccccc2CN=[N+]=[N-])COC(c2ccc(OCCCO)cc2)=N1 | -2.1 | -4.83 (inactive) | -0.742 (inactive) | -0.73 (inactive)
O=C1c2ccccc2[C@@]2(Cc3ccccc3N(CC(F)(F)F)C2=O)[C@H](c2ccc(CO)cc2)N1Cc1ccccc1C(F)(F)F | 0.226 | -0.0255 (inactive) | -0.563 (inactive) | -0.816 (inactive)
C=CCN1C(=O)[C@@]2(O[C@@H](CCO)[C@H]([Si](C)(C)c3ccc(OC)cc3)[C@H]2C)c2cc(N3C(=O)c4cccc5cccc3c45)ccc21 | -2.57 | -2.8 (inactive) | -1.22 (inactive) | -0.751 (inactive)
O=C(NCc1ccccc1)[C@@H]1c2ccccc2C(=O)N(Cc2ccccc2Cl)[C@H]1c1ccc(CO)cc1 | 0.187 | -0.497 (inactive) | -0.0434 (inactive) | 0.206 (inactive)
C=CCNC(=O)[C@H]1[C@@H]2C(=O)O[C@@H](c3ccccc3)[C@@H](c3ccccc3)N2[C@@H](c2ccc(OCCO)cc2)[C@]12C(=O)Nc1ccc(C#CCCO)cc12 | -0.739 | -3.71 (inactive) | -0.229 (inactive) | -0.205 (inactive)
COc1ccc([Si](C)(C)[C@@H]2[C@@H](CC(=O)N3CCC[C@H]3CO)O[C@]3(C(=O)N(Cc4ccc(I)cc4)c4ccccc43)[C@H]2C)cc1 | -2.17 | -2.86 (inactive) | -0.703 (inactive) | -0.413 (inactive)
C=C(/C(=C/C[C@H](OC(=O)c1ccncc1)c1cccc(OCCO)c1)c1cc(C(=O)OC)ccc1OC)C(C)C | -2.77 | -2.91 (inactive) | -1.09 (inactive) | -1.36 (inactive)
CCCCCN1CC=CC23O[C@@H]4/C=C\CCC(C)OC(=O)C4[C@H]2C(=O)N(CCO)[C@@H]3C1=O (stereo partly drawn) | -1.41 | -3.89 (inactive) | -0.174 (inactive) | 0.125 (inactive)
C=C(COC)C(=O)CC[C@H](OC(=O)c1ccccc1-c1ccccc1C(=O)O)c1ccccc1OCCO | -1.11 | -3.93 (inactive) | 0.269 (inactive) | -0.228 (inactive)
C[N+](C)(C)CCCCNC(=O)[C@@H]1C[C@@H]2C(=O)NCC(=O)N2[C@@H]1c1cccc(OCCO)c1 | -0.664 | -1.4 (inactive) | 0.469 (inactive) | 1.31 (inactive)
O=C(O)[C@H]1C[C@H]2C(=O)N[C@@H](Cc3ccccc3)C(=O)N2[C@H]1c1ccc(O)cc1 | -0.453 | -2.68 (inactive) | -0.119 (inactive) | -0.18 (inactive)
C[N+](C)(C)CCCC[C@@H]1NC(=O)[C@H]2C[C@@H](C(=O)NCCCCCN)[C@@H](c3cccc(OCCO)c3)N2C1=O | -1.09 | -2.19 (inactive) | 0.287 (inactive) | 0.7 (inactive)
CC(C)C(=C=CC[C@@H](O)c1ccc(CO)o1)CCO | -0.0113 | -3.45 (inactive) | -0.969 (inactive) | -0.763 (inactive)
Cc1ccc(N2C(=O)c3ccccc3[C@](C)(C(=O)NCC(F)(F)F)[C@@H]2c2ccc(CO)cc2)nc1 | -1.36 | -1.16 (inactive) | -0.326 (inactive) | -0.277 (inactive)
C=CCC(OC(C)=O)[C@@H]1[C@@H](N(Cc2cccc3ccccc23)C(=O)Cc2ccc(OC)cc2)c2cc(OCCCO)ccc2N1C(=O)Cc1ccc(OC)cc1 (stereo partly drawn) | -2.1 | -2.18 (inactive) | 0.162 (inactive) | 0.268 (inactive)
CC(CO)N1C(=O)[C@@H]2C3C(=O)OCCC/C=C\[C@H]3OC23C=CCN(Cc2ccccc2)C(=O)[C@@H]13 (stereo partly drawn) | -0.518 | -5.46 (inactive) | -0.6 (inactive) | -0.674 (inactive)
